Data as given in PubChem BioAssay (NCATS).
Records with an inconclusive call do not appear. Entries that show only a call come without a potency. Calls of active or inactive are those of the source. Calls come from the whole dose curve; as a rule, active = well fitted inhibition curve with a large enough effect; inconclusive = small, poorly fitted or top-dose-only effect; inactive = flat fitted curve, though single readings scatter.

System: Zika virus NS2B-NS3 protease
Test: Primary screen GU AMC qHTS for Zika virus inhibitors (AID 1347154); note: nearly all actives have a fitted effect of over 70% in size
Settings: Zika NS2B-NS3 unlinked protease, AMC fluorogenic substrate; series mostly up to 54.1 µM
In short: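 Unlinked Zika NS2B hydrophilic domain/NS3 protease domain noncovalent complex (25 nM final) in 10 mM Tris-HCl pH 8.0, 0.01% Tween 20, with AMC peptide substrate. Fluorescence (ex 340, em 450 nm) change over 15 min, room temperature; percent inhibition fitted to 4-parameter Hill equation.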
Potency is the fitted concentration of half-maximal effect.

| SMILES | Potency |
| --- | --- |
| CN1CCC[C@@H]1CCO[C@](C)(c1ccccc1)c1ccc(Cl)cc1 | inactive |
| CC(=O)Nc1ccc(OCC(O)CNC(C)C)cc1 (stereo not given) | inactive |
| NC(=O)n1c(O)c(C(=O)c2cccs2)c2cc(Cl)ccc21 | inactive |
| CCN1CCN(C(=O)N[C@@H](C(=O)N[C@@H]2C(=O)N3C(C(=O)O)=C(CSc4nnnn4C)CS[C@H]23)c2ccc(O)cc2)C(=O)C1=O | inactive |
| CC(=O)NC(=O)c1ccccc1O | inactive |
| NCCNc1cccc2ccccc12 | 14.4 µM (active) |
| CCCCC(CC)COC(=O)/C=C/c1ccc(OC)cc1 (stereo not given) | inactive |
| COc1cc(O)c(C(=O)c2ccccc2)cc1S(=O)(=O)O | inactive |
| Cc1cc(CC(=O)O)c(C)n1-c1ccc(Cl)cc1 | inactive |
| O=C(Nc1ccccc1)OCC(CN1CCCCC1)OC(=O)Nc1ccccc1 (stereo not given) | inactive |
| Cc1cc(NS(=O)(=O)c2ccc(N)cc2)nc(C)n1 | inactive |
| O=C(Nc1ncc([N+](=O)[O-])s1)c1cccs1 | inactive |
| CCOC(=O)C(C#N)=C(c1ccccc1)c1ccccc1 | inactive |
| Oc1c(Cl)cc(Cl)c(Cl)c1Cc1c(O)c(Cl)cc(Cl)c1Cl | 7.94 µM (active) |
| Cn1c(=O)c2[nH]c(Br)nc2n(C)c1=O | inactive |
| C[C@@H](O)[C@H]1C(=O)N2C(C(=O)O)=C(S[C@@H]3CN[C@H](CNS(N)(=O)=O)C3)[C@H](C)[C@H]12 | inactive |
| OCc1ccccn1 | inactive |
| O=c1[nH]c(=O)n([C@H]2C[C@H](O)[C@@H](CO)O2)cc1F | inactive |
| O=C(CCN1CCN2CCCC2C1)N1c2ccccc2Sc2ccc(Cl)cc21 (stereo not given) | inactive |
| COP(=O)(OC)OC(c1ccc(Cl)cc1)P(=O)(OC)OC (stereo not given) | inactive |

| SMILES | Potency |
| --- | --- |
| O=C(Nc1ccc([N+](=O)[O-])cc1)Nc1ccc([N+](=O)[O-])cc1 | inactive |
| Nc1ccc(S(=O)(=O)NCc2ccccc2)cc1 | inactive |
| Cc1cccc(C)c1NC(=O)CN1CCCCCC1 | inactive |
| CC(C)Cn1cnc2c1c(=O)n(C)c(=O)n2C | inactive |
| CCCCOC(=O)CC(CC(=O)OCCCC)(OC(C)=O)C(=O)OCCCC | inactive |
| OC1C(O)C(O)C(O)C(O)C1O (stereo not given) | inactive |
| C[C@]12CCC(=O)C=C1C=C[C@@H]1[C@@H]2CC[C@@]2(C)[C@H]1CC[C@@]21CCC(=O)O1 | inactive |
| C=C[C@H]1CN2CC[C@H]1C[C@@H]2[C@@H](O)c1ccnc2ccc(OC)cc12 | inactive |
| CCN(CC)CCNC(=O)c1cc(Br)c(N)cc1OC | inactive |
| CCc1cc(Cl)c(OC)c(C(=O)NC[C@@H]2CCCN2CC)c1O | inactive |
| OC[C@H]1O[C@@H]2O[C@H]3[C@H](O)[C@@H](O)[C@@H](O[C@H]4[C@H](O)[C@@H](O)[C@@H](O[C@H]5[C@H](O)[C@@H](O)[C@@H](O[C@H]6[C@H](O)[C@@H](O)[C@@H](O[C@H]7[C@H](O)[C@@H](O)[C@@H](O[C@H]8[C@H](O)[C@@H](O)[C@@H](O[C@H]1[C@H](O)[C@H]2O)O[C@@H]8CO)O[C@@H]7CO)O[C@@H]6CO)O[C@@H]5CO)O[C@@H]4CO)O[C@@H]3CO | inactive |
| CCOCCn1c(N2CCCN(C)CC2)nc2ccccc21 | inactive |
| Clc1cccc(C(c2ccc3nc[nH]c3c2)n2ccnc2)c1 (stereo not given) | inactive |
| CC(C)(C)NC[C@H](O)COc1cccc2c1CCCC2=O | inactive |
| COc1cc(N)c(Cl)cc1C(=O)NC1CCN(Cc2ccccc2)CC1 | inactive |
| C=C[C@H]1CN2CC[C@H]1C[C@H]2[C@H](O)c1ccnc2ccc(OC)cc12 | inactive |
| O=C(c1ccc(F)cc1)C1CCN(CCn2c(=S)[nH]c3ccccc3c2=O)CC1 | inactive |
| N#C/C(=C1\SCC(c2ccccc2Cl)S1)n1ccnc1 (stereo not given) | inactive |
| CC[C@]12CCCN3CCc4c(n(c5ccccc45)C(=O)C1)[C@@H]32 | inactive |
| C/C=C/C=N/NC(=O)c1ccncc1 | inactive |
